Test results published in PubChem BioAssay (NCATS).
Records with an inconclusive call do not appear. Activity calls are given as the source filed them. Unless noted, the call rests on the fitted dose curve; in most records, active means well fitted curve in the direction sought with a large enough effect; inconclusive means small, poorly fitted or top-dose-only effect, or another doubt; inactive means no such curve, though single readings can be large; an effect the other way counts as inactive or inconclusive.

What was measured:
[1] = target: Cytochrome P450 1A2 (Homo sapiens) (UniProt P05177); assay: p450-cyp1a2 (AID 410; calls by dose curve; further: potency means the concentration at half of the fitted maximal effect)
How it was run: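 Inhibition was calculated relative to 57 uM furafylline (full inhibition). The reaction used human CYP1A2 at 20nM with Luciferin-ME at its Km, 100uM, driven by an NADPH-regenerating system for 60 min at room temperature.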

[2] = target: Glucocorticoid receptor (Homo sapiens) (UniProt P04150); assay: GR-GFP Redistribution (AID 450;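 active means compounds whose dose series gives a full or clear partial fitted curve of increased nuclear translocation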; further: potency means the concentration at half of the fitted maximal effect); conditions: U2OS GR-GFP nuclear translocation, laser cytometry, 2 h
[3] = target: Mitogen-activated protein kinase 10 (Mus musculus) (UniProt Q61831); assay: JNK3 AlphaScreen Assay (AID 530; active means well fitted curve in either direction with a large enough effect, not every such curve was filed as active;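 further: kinase came from lysate of stimulated human HepG2 cells; signal reports phosphorylation of biotinylated GST-cJun 1-79 at Ser73 with 10 µM ATP; series mostly up to about 57 µM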)
How it was run: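 qHTS format: compounds tested as titrations against IL-1beta/TNF-alpha-activated HepG2 lysate JNK3 with biotin-GST-cJun substrate and 10 uM ATP at room temperature. Loss of anti-phospho-cJun AlphaScreen signal indicates inhibition.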

[4] = target: 3',5'-cyclic-AMP phosphodiesterase 4B (Homo sapiens) (UniProt Q07343); assay: qHTS Assay for Inhibitors of PDE-IV (AID 607; active means well fitted activation curve with a large enough effect in the main read-out, with a control signal flat, not every such curve was filed as active; further: potency means the concentration at half of the fitted maximal effect)
How it was run: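 The readout is membrane depolarisation from a cAMP-sensing CNG channel, detected with a potential dye at ex 535/em 590. Cells were HEK293-derived (endogenous PDE-IV) at 1000 cells/well, titrated up to 22.9 uM final.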

[5] = target: Cytochrome P450 3A4 (Homo sapiens) (UniProt P08684); assay: qHTS Assay for Activators of Cytochrome P450 3A4 (AID 885); further: nearly all actives have a fitted effect of over 65% in size
How it was run: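 Steps: enzyme/substrate mix dispensed; compound added, 10 min RT; NADPH regeneration solution added, 60 min RT; luciferin detection buffer stops reaction; 20 min later luminescence measured.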

[6] = target: DNA dC->dU-editing enzyme APOBEC-3G (Homo sapiens) (UniProt Q9HC16); assay: qHTS for inhibitors of Vif-A3G interactions: Validation (AID 588379)
How it was run: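 HeLa cells stably expressing Vif and A3G-eYFP, 700 cells/well, incubated overnight at 37 deg C, then exposed to compound overnight at 37 deg C. Inhibition of Vif-mediated degradation read as increased yellow fluorescence (Ex 488/Em 500-530) by laser-scanning cytometry.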

[7] = test system: Zika virus NS2B-NS3 protease; assay: Primary screen GU AMC qHTS for Zika virus inhibitors (AID 1347154); further: nearly all actives have a fitted effect of over 70% in size
How it was run: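 Unlinked Zika NS2B hydrophilic domain–NS3 protease complex at 25 nM in 10 mM Tris-HCl pH 8.0, 0.01% Tween 20, with an AMC peptide substrate. Fluorescence change (340/450 nm) over 15 min at room temperature, normalized to controls, fitted to 4-parameter Hill.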

[8] = Primary qHTS for small molecule stabilizers of the endoplasmic reticulum resident proteome: Secreted ER Calcium Modulated Protein (SERCaMP) assay (AID 1508630)
How it was run: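 GLuc-SERCaMP-expressing SH-SY5Y cells, pretreated 16 h with compound, are challenged with thapsigargin to empty ER calcium stores; after 4 h, coelenterazine is added directly to the medium and luminescence is imaged.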

[9] = target: Glucocorticoid receptor (Homo sapiens) (UniProt P04150); assay: GR-EFC Redistribution (AID 451; calls by dose curve; further: potency means the concentration at half of the fitted maximal effect); conditions: CHO-K1 GR-EFC translocation, beta-gal luminescence, 2 h
How it was run: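 CHO-K1 cells expressing nuclear EA and GR-ED fragments of b-gal; compounds titrated up to 46 uM final, 2 h at 37 C. GR nuclear translocation read as complemented b-gal luminescence after 1 h RT detection.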

[10] = target: Cytochrome P450 2C9 (Homo sapiens) (UniProt P11712); assay: qHTS Assay for Inhibitors and Substrates of Cytochrome P450 2C9 (AID 883); further: potency means the concentration at half of the fitted maximal effect; nearly all actives have a fitted effect of over 60% in size
How it was run: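 Human CYP2C9 (10nM) with Luciferin-H at 100uM (its KM) in 25mM KPO4; compound preincubated 10 min at 37C, then NADPH regeneration for 60 min at 37C. Luciferin read by luminescence after detection reagent; normalized to 57uM sulphaphenazole as full inhibition.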

[11] = target: Cytochrome P450 2C19 (Homo sapiens) (UniProt P33261); assay: qHTS Assay for Inhibitors and Substrates of Cytochrome P450 2C19 (AID 899); further: potency means the concentration at half of the fitted maximal effect; nearly all actives have a fitted effect of over 60% in size
How it was run: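 5 nM human CYP2C19 with 10uM Luciferin-H EGE (at KM) in 50mM KPO4, compound preincubated 10 min at 37C, then NADPH regeneration for 60 min at 37C. Luciferin read by luminescence after detection reagent; normalized to 57uM ketoconazole as full inhibition.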

[12] = target: Ubiquitin carboxyl-terminal hydrolase 1 (Homo sapiens) (UniProt O94782); assay: Inhibitors of USP1/UAF1: Pilot qHTS (AID 504865);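 further: rhodamine fluorescence freed from ubiquitin-rhodamine substrate followed over time; top concentration of the series differs between compounds; nearly all actives have a fitted effect of over 35% in size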
How it was run: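 Kinetic fluorescence assay: 1nM USP1/UAF1, 15 min compound preincubation, then 150nM Ub-Rho; 480/540 nm.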

[13] = target: Guanine nucleotide-binding protein G(i) subunit alpha-1 (Homo sapiens) (UniProt P63096); assay: qHTS Assay for Inhibitors of RGS12 GoLoco Motif Activity (Green Fluorophore) (AID 879);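 further: negative values mean loss of peptide binding seen as reduced polarization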
How it was run: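 Fluorescence polarization assay: 50 nM Gαi1 with 10 nM FITC-labeled RGS12 GoLoco peptide in 10 mM Tris pH 7.5, 150 mM NaCl, 0.1 mM GDP, 0.05% NP40, 10 min at room temperature with compound.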

[14] = target: alpha-glucosidase (Oryza sativa, rice) (UniProt Q653V4); assay: Counterscreen for Glucocerebrosidase Inhibitors: qHTS Assay for Rice alpha-Glucosidase at pH 5.0 (AID 997)
How it was run: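 Rice alpha-glucosidase (4 nM final) with 400 uM 4-methylumbelliferyl-alpha-D-glucopyranoside in citrate buffer pH 5.0, 20 min at room temperature, stopped at pH 10; fluorescence 365/440 nm, compounds 0.7 nM–77 uM, AC50 from Hill fits.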

[15] = target: Cytochrome P450 3A4 (Homo sapiens) (UniProt P08684); assay: qHTS Assay for Inhibitors and Substrates of Cytochrome P450 3A4 (AID 884); further: potency means the concentration at half of the fitted maximal effect; nearly all actives have a fitted effect of over 50% in size
How it was run: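 20 nM human CYP3A4 with 25 uM Luciferin-PPXE (at KM) in 200 mM KPO4, preincubated 10 min with compound; NADPH regeneration started a 60 min RT reaction. Luciferin detected by luminescence, normalized to 57 uM ketoconazole as full inhibition.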

Measured: Potency

Glucocorticoid receptor (Homo sapiens), sequence (P04150 whole entry, looked up, the tested form may be a part): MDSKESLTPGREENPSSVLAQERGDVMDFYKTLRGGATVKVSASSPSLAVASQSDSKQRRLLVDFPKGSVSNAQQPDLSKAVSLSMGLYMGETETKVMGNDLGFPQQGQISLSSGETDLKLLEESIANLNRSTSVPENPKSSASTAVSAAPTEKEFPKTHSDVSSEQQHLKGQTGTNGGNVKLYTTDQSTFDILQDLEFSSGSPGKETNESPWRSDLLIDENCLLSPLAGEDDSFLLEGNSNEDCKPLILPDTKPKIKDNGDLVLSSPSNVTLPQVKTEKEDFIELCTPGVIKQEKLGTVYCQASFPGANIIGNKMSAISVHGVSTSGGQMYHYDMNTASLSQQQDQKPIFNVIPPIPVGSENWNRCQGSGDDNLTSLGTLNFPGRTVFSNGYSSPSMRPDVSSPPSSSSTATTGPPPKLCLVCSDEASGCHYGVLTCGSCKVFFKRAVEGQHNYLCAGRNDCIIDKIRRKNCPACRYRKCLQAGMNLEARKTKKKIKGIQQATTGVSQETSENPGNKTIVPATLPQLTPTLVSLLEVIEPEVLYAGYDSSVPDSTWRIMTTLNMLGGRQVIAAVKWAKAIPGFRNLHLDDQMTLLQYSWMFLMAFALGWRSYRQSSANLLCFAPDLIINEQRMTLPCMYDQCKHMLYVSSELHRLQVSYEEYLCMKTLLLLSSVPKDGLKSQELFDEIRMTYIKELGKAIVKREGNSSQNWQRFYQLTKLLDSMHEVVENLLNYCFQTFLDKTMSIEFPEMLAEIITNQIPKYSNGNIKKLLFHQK
3',5'-cyclic-AMP phosphodiesterase 4B (Homo sapiens), sequence (Q07343 whole entry, looked up): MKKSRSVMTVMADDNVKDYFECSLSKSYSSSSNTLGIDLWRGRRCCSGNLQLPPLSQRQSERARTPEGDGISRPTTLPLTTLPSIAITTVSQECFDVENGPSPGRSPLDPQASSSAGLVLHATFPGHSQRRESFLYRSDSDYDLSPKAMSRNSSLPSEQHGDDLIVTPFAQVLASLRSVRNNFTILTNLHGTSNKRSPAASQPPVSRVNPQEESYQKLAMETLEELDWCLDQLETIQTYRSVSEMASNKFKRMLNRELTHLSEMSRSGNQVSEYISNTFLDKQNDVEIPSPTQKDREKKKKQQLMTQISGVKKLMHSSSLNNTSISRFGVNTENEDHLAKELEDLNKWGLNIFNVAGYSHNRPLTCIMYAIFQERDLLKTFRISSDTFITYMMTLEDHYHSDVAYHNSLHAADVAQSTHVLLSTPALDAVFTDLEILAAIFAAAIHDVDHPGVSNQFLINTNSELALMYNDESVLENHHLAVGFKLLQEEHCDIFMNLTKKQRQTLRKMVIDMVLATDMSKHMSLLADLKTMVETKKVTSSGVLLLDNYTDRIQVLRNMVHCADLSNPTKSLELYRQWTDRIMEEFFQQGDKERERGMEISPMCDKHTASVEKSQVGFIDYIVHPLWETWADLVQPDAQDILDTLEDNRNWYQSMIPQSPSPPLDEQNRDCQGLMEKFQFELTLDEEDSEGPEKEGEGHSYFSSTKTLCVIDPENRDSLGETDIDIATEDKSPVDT
Cytochrome P450 3A4 (Homo sapiens), sequence (P08684 whole entry, looked up): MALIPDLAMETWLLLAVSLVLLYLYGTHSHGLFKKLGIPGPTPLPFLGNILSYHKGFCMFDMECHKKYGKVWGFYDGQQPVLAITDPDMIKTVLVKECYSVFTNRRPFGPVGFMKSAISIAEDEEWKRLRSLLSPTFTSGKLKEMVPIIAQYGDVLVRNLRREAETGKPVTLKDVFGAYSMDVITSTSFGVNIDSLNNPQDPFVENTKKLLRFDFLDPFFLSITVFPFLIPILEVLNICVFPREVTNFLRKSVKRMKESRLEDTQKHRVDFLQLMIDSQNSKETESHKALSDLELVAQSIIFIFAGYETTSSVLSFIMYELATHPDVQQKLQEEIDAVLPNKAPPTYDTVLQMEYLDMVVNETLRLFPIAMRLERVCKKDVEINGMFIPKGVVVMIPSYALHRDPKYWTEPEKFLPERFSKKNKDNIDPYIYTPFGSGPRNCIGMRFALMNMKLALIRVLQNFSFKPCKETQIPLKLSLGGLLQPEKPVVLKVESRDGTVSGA
Ubiquitin carboxyl-terminal hydrolase 1 (Homo sapiens), sequence (O94782 whole entry, looked up): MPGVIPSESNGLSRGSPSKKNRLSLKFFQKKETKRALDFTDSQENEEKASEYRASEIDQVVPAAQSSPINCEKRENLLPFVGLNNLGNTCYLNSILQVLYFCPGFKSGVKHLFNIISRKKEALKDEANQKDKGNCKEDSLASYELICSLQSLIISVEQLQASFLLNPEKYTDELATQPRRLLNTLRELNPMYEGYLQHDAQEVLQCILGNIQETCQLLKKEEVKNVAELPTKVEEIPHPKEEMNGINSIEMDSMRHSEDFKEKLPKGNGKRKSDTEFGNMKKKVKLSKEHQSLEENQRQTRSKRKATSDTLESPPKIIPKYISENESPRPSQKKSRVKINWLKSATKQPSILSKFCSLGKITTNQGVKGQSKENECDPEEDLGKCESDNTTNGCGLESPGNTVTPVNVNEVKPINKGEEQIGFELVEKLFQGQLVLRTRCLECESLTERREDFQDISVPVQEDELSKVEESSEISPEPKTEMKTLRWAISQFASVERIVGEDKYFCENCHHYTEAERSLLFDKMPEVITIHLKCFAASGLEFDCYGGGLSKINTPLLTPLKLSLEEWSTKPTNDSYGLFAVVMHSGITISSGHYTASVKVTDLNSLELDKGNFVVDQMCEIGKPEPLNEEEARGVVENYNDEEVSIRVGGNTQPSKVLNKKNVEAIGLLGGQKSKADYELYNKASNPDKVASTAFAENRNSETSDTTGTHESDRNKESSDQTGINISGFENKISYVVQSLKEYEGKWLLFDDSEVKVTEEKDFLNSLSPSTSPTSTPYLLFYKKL
DNA dC->dU-editing enzyme APOBEC-3G (Homo sapiens), sequence (Q9HC16 whole entry, looked up): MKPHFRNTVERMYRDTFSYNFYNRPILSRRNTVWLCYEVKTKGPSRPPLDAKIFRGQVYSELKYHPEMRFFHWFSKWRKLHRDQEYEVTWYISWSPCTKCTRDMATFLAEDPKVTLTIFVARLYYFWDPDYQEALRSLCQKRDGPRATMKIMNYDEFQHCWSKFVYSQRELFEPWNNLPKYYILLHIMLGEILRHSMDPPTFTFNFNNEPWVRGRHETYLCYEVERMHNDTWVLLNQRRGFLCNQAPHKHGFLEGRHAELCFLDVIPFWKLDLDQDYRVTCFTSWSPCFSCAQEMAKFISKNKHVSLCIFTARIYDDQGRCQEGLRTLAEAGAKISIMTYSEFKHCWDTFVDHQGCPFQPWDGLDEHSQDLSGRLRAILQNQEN
Cytochrome P450 1A2 (Homo sapiens), sequence (P05177 whole entry, looked up): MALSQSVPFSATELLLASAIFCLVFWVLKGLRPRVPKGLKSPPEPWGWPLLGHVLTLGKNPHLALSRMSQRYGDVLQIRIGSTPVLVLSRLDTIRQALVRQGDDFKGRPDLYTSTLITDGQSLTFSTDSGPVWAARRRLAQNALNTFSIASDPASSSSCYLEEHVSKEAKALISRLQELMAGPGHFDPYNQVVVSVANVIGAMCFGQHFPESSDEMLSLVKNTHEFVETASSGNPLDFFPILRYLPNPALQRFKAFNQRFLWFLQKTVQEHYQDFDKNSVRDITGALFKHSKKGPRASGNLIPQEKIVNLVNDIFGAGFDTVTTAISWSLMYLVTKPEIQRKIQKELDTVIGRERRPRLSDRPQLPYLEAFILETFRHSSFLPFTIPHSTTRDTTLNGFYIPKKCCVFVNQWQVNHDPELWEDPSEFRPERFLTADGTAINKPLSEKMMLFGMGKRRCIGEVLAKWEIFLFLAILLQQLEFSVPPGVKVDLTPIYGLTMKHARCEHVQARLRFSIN
Cytochrome P450 2C19 (Homo sapiens), sequence (P33261 whole entry, looked up): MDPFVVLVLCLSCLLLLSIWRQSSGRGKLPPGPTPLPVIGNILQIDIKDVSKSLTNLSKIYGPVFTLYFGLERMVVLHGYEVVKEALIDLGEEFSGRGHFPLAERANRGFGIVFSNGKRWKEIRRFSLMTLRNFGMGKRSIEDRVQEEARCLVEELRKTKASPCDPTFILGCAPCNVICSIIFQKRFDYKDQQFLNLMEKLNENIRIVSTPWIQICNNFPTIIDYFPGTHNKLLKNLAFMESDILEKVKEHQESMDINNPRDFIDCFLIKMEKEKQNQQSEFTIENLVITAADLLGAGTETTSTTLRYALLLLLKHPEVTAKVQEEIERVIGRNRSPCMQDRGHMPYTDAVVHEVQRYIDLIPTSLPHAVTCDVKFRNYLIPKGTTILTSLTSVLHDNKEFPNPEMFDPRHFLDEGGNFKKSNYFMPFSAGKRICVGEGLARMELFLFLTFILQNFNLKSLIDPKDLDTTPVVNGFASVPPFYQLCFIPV
Cytochrome P450 2C9 (Homo sapiens), sequence (P11712 whole entry, looked up): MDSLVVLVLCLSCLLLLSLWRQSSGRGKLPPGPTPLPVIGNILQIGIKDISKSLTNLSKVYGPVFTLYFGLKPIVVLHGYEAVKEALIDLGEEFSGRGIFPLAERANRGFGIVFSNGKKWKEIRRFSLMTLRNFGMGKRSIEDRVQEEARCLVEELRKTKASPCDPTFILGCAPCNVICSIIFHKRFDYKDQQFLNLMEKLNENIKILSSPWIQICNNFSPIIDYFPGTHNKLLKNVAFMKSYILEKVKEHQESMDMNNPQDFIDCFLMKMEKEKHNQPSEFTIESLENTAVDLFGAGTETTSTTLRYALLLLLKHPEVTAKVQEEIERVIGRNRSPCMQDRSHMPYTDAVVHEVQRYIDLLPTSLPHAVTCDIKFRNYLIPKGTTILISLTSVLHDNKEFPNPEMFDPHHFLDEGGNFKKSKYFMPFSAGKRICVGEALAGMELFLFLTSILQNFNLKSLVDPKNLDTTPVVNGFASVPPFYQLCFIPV

CCCn1c(=O)c2[nH]c(-c3ccccc3)nc2n(CCC)c1=O
active: [1] 0.0794 µM | [4] 379 nM
inactive: [2] > 46 µM | [3] | [5] | [6] | [7] | [8]

COc1ccccc1N1CCN(CCN2C(=O)c3ccccc3C(C)(C)C2=O)CC1
active: [1] 39.8 µM
inactive: [2] > 46 µM | [9] > 46 µM | [3] | [5] | [6] | [7] | [8]

NS(=O)(=O)c1cccc2c1c([N+](=O)[O-])cc1[nH]c(=O)c(=O)[nH]c12
inactive: [1] | [2] > 46 µM | [9] > 46 µM | [3] | [6] | [7] | [8]

CN1Cc2c(C(=O)OC(C)(C)C)ncn2-c2ccsc2C1=O
inactive: [2] > 46 µM | [9] > 46 µM | [3] | [6] | [7] | [8]
active: [1] 15.8 µM | [10] 5.01 µM | [11] 1.26 µM

CCN(CC)c1ncnc2c1ncn2[C@@H]1O[C@@H](COP(=O)(O)OP(=O)(O)C(Br)(Br)P(=O)(O)O)[C@H](O)[C@H]1O
inactive: [12] | [6] | [7] | [8]

N=C(N)S/C=C\C(=O)O
inactive: [2] > 46 µM | [9] > 46 µM | [3] | [6] | [7] | [8]

O=c1nc2ccccc2c2n1C[C@H](CN1CCN(c3ccccc3)CC1)N2
inactive: [2] > 46 µM | [9] > 46 µM | [3] | [12] | [6] | [7] | [8]

CCCCCCCCCCCCCCCC(=O)O[C@H](CC(=O)O)C[N+](C)(C)C
inactive: [2] > 46 µM | [9] > 46 µM | [3] | [4] | [13] | [14] | [6] | [7] | [8]

C[C@H](O)CO[C@H]1[C@H]2O[C@H]3[C@H](O)[C@@H](O)[C@@H](O[C@H]4[C@H](O)[C@@H](O)[C@@H](O[C@H]5[C@H](O)[C@@H](O)[C@@H](O[C@H]6[C@H](O)[C@@H](OC[C@H](C)O)[C@@H](O[C@H]7[C@H](O)[C@@H](OC[C@H](C)O)[C@@H](O[C@H]8[C@H](O)[C@@H](O)[C@@H](O[C@@H]([C@@H]1O)[C@@H](CO)O2)O[C@@H]8CO)O[C@@H]7CO)O[C@@H]6CO)O[C@@H]5CO)O[C@@H]4CO)O[C@@H]3CO
inactive: [2] > 46 µM | [9] > 46 µM | [3] | [12] | [7] | [8]

Cc1cc(C)c(S(=O)(=O)Nc2cccc(C(F)(F)F)c2)c(C)c1
inactive: [2] > 46 µM | [9] > 46 µM | [3] | [5] | [6] | [7] | [8]
active: [11] 3.16 µM

NCCCCCCNS(=O)(=O)c1cccc2ccccc12
inactive: [2] > 46 µM | [9] > 46 µM | [3] | [4] | [5] | [6] | [7] | [8]
active: [15] 6.31 µM

C/C=C1\C2C=C(C)CC1(N)c1ccc(=O)[nH]c1C2 (configuration not stated)
inactive: [12] | [7] | [8]

CCCCC(=O)NCCc1c(Cc2ccccc2)[nH]c2ccccc12
active: [1] 3.16 µM | [15] 0.794 µM
inactive: [9] > 46 µM | [3] | [5] | [6] | [7] | [8]

O=[N+]([O-])c1ccc2cn[nH]c2c1
inactive: [9] > 46 µM | [5] | [6] | [7] | [8]
